Source: PubChem BioAssay
Active and inactive are the calls of the source.

Legend:
[1] = small molecules captured by biotinylated probe aFSTL3 – biochemical, small-molecule microarray, fluorescence 635/667, stem cell growth factor project, primary screen (AID 1064); settings: higher = more signal;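 further: measures binding of the biotinylated anti-FSTL3 antibody to printed compounds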
[2] = binders from COS7 lysate, DM2A8 probe, primary screen, torsin A project, cell lysate, small-molecule microarray, fluorescence 635/667 (AID 1065); settings: higher = more signal, COS7 lysate expressing mutant human TOR1A
[3] = small molecules captured by biotinylated probe aFGF2 – biochemical, small-molecule microarray, fluorescence 635/667, stem cell growth factor project, primary screen (AID 1067); settings: higher = more signal;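 further: measures binding of biotinylated aFGF2 protein to printed compounds on slides; z-score merges feature fluorescence and signal-to-noise across triplicate slides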
[4] = small molecules captured by biotinylated probe aFGF10 – biochemical, small-molecule microarray, fluorescence 635/667, stem cell growth factor project, primary screen (AID 1071); settings: higher = more signal;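 further: score merges 667 nm spot intensity and signal to noise from triplicate slides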
[5] = target: Neurogenic locus notch homolog protein 2 (Homo sapiens) (UniProt Q04721); experiment: small molecules binding Notch2 protein – biochemical, small-molecule microarray, 635 nm fluorescence, stem cell growth factors, primary screen (AID 1073); settings: higher = more signal
Neurogenic locus notch homolog protein 2 (Homo sapiens), sequence (Q04721 whole entry, looked up, canonical isoform): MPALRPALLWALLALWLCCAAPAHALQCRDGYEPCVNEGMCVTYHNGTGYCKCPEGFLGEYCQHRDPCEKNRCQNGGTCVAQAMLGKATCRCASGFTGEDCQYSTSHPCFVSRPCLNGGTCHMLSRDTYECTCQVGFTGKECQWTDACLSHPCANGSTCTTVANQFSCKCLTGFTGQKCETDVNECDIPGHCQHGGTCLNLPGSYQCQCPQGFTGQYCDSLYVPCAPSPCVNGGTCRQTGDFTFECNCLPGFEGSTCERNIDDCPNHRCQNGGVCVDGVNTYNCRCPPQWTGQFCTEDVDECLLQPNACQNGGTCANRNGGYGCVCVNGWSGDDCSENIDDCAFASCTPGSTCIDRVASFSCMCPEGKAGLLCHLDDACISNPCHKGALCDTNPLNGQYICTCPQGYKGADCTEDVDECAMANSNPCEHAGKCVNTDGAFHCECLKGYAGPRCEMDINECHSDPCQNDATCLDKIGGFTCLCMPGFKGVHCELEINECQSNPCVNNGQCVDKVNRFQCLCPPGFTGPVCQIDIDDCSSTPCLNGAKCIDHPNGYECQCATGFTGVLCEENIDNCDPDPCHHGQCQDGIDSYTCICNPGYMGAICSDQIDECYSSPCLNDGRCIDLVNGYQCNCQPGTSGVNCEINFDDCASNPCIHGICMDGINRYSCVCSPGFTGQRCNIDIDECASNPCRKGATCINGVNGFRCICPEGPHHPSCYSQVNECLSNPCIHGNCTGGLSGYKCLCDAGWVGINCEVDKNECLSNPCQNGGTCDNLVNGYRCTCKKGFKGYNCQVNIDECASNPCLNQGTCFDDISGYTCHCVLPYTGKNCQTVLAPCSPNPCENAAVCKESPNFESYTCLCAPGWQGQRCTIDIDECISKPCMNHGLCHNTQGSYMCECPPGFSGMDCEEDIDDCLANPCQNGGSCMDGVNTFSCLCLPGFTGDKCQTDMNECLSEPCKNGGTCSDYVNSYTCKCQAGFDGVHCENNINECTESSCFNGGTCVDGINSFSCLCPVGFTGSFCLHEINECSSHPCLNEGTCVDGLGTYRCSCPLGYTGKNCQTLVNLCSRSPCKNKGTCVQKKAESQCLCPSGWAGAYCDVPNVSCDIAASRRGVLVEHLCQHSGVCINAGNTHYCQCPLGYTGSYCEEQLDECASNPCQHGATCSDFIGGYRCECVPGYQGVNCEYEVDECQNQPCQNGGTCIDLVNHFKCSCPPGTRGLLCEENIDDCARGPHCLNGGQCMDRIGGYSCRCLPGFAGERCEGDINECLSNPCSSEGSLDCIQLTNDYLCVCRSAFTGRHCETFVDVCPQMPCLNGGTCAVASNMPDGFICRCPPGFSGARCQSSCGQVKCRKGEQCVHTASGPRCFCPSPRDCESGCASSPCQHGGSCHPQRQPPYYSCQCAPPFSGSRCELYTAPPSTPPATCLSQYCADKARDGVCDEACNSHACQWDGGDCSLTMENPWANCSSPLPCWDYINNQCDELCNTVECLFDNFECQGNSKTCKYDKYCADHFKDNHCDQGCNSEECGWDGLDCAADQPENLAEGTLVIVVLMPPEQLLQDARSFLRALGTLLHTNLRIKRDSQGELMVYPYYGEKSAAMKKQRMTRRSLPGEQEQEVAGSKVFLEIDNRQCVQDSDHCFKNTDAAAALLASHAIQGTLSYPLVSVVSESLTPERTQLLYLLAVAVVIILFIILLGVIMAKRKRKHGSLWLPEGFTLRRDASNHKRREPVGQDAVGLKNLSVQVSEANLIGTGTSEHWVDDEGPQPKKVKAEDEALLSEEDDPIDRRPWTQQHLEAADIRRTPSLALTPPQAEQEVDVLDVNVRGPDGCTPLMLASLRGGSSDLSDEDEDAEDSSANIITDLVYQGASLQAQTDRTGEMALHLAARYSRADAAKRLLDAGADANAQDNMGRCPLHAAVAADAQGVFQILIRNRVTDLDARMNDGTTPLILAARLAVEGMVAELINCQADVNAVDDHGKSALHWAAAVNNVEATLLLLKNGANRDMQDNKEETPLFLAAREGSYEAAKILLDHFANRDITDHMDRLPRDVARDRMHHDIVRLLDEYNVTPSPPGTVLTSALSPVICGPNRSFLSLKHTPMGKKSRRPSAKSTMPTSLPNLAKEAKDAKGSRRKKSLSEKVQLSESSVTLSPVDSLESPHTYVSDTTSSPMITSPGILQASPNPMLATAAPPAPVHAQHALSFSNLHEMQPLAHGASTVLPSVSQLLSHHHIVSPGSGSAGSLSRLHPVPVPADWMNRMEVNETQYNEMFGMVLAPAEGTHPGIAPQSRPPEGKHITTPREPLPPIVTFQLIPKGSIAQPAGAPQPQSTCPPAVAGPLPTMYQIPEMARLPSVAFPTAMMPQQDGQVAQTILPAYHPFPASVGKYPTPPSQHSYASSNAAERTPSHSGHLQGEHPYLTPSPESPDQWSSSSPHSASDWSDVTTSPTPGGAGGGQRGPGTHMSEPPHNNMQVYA

[6] = target: Pro-neuregulin-1, membrane-bound isoform (Homo sapiens) (UniProt Q02297); experiment: small molecules binding neuregulin-1 protein – biochemical, small-molecule microarray, fluorescence 635/667, psychiatric disease protein project, primary screen (AID 1075); settings: NRG1 binding, 635 nm fluorescence, higher = more signal;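 further: score combines 667 nm spot fluorescence with signal to noise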
Pro-neuregulin-1, membrane-bound isoform (Homo sapiens), sequence (Q02297 whole entry, looked up, the tested form may be a part, canonical isoform): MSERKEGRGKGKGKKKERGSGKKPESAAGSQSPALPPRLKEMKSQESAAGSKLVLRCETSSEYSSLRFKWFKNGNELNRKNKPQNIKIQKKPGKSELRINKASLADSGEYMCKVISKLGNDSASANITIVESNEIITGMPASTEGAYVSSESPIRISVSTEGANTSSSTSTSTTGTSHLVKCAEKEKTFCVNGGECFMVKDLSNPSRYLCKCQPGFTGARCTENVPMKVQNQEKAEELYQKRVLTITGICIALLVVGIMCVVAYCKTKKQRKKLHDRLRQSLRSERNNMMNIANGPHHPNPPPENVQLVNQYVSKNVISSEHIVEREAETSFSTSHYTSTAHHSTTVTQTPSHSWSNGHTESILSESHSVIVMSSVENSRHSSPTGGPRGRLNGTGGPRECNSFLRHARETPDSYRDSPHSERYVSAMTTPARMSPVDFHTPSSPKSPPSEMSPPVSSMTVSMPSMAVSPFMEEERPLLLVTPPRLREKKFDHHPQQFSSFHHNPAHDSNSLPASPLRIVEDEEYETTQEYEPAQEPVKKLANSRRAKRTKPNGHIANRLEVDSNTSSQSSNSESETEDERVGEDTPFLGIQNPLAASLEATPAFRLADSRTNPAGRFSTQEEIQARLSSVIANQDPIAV

[7] = system: Neuregulin-1 EGF-like domain; experiment: small molecules binding NRG1 EGF domain – biochemical, small-molecule microarray, 635 nm fluorescence, primary screen (AID 1081); settings: higher = more signal;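 further: binding of the protein to compounds printed on small-molecule microarray slides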
[8] = FRG1 expression reporter modulators in myotubes – cell-based, C2C12 myotubes, firefly/Renilla luciferase, luminescence, FRG1 inhibition for FSHD, primary screen (AID 1084); settings: FRG1 promoter luciferase, higher = more signal, called active from +8 up or from −8 down
[9] = small molecules captured by biotinylated probe aFST – biochemical, small-molecule microarray, fluorescence 635/667, stem cell growth factor project, primary screen (AID 1086); settings: higher = more signal;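 further: score merges 667 nm fluorescence with signal-to-noise of each printed compound spot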
[10] = binders of probe aHhip on microarray, primary screen, stem cell growth factor project, biochemical, small-molecule microarray, fluorescence 635/667 (AID 1087); settings: higher = more signal;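 further: score merges spot fluorescence at 667nm with spot signal to noise ratio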

| Structure (SMILES) | composite z-score [1] | composite z-score [2] | composite z-score [3] | composite z-score [4] | composite z-score [5] | composite z-score [6] | composite z-score [7] | z-score [8] | composite z-score [9] | composite z-score [10] |
| --- | --- | --- | --- | --- | --- | --- | --- | --- | --- | --- |
| COC(=O)c1c2oc(c1C(=O)OC)C(=O)NC1(CCCCC1)c1cn(nn1)C[C@H](Cc1ccccc1)NC(=O)N[C@H](CO)CC2 | -0.414 | -0.0111 | -0.13 | 0.117 | 0.531 | 1.49 | 1.11 | -0.553 (inactive) | -0.224 | 0.0373 |
| COc1ccc(C(=O)Nc2cccc(CN3C(=O)[C@]4(O[C@H](CCn5cc(CCO)nn5)[C@@H]([Si](C)(C)c5ccc(OC)cc5)[C@@H]4C)c4ccccc43)c2)cc1 | 0.287 | -0.161 | -0.116 | -0.13 | 0.91 | 0.654 | 1.04 | -2.91 (inactive) | 0.372 | -0.137 |
| [N-]=[N+]=NCc1ccccc1C[C@@]1(C(=O)NCC(O)CO)N=C(c2ccc(OCCCO)cc2)O[C@@H]1c1ccccc1 (stereo not given in full) | 1.03 | 0.0102 | -0.0459 | 0.206 | 0.111 | 0.768 | 0.952 | -1.26 (inactive) | -0.12 | -0.132 |
| CC(=O)NCCCC[C@@H]1NC(=O)[C@H]2C[C@@H](C(=O)O)[C@@H](c3ccc(O)cc3)N2C1=O | -0.0025 | 0.843 | -0.0135 | 0.607 | 1.23 | 1.1 | 1.3 | -0.316 (inactive) | 0.904 | 0.213 |
| O=C1C2C=CC(C(O)c3ccc4c(c3)OCO4)N(Nc3ccc([N+](=O)[O-])cc3)C2C(=O)N1c1ccccc1 (stereo not given) | -0.407 | 0.566 | 0.0019 | 0.791 | 1.05 | 0.626 | 0.65 | -0.383 (inactive) | 0.314 | -0.134 |
| CN(C)C(=O)[C@]1(Cc2ccccc2)N=C(c2ccc(OCCCO)cc2)O[C@@H]1c1ccccc1N=[N+]=[N-] | 0.303 | 0.746 | 0.0797 | 0.618 | 1.33 | 1.56 | 1.13 | 0.336 (inactive) | 0.532 | 0.0749 |
| COC(=O)[C@@]1(Cc2ccccc2)[C@H]2c3cc(C(=O)N4CCCC4)n(Cc4c(CO)[nH]cc(C)c4=O)c3C[C@H]2CN1C(=O)c1ccccc1 | 1.13 | -0.0496 | 0.2 | 0.647 | 1.63 | 1.96 | 1.17 | 1.39 (inactive) | 0.915 | -0.121 |
| COCCOC(=O)N1C(=O)[C@@]2(c3cc(C#CCCO)ccc31)[C@H](c1ccc(O)cc1)N1[C@H](c3ccccc3)[C@H](c3ccccc3)OC(=O)[C@H]1[C@@H]2C(=O)N1CCN(c2ncccn2)CC1 | -0.788 | 0.325 | 0.005 | 0.792 | 1.44 | 1.49 | 1.24 | -0.606 (inactive) | 0.437 | 0.783 |
| O=C1OCCC=C[C@H]2OC34C=CCN(c5ccc(Cl)cc5)C(=O)[C@H]3N(CCCO)C(=O)[C@@H]4C12 (stereo not given in full) | 0.189 | -0.771 | -0.104 | -0.144 | -0.678 | -0.602 | -0.366 | 0.923 (inactive) | -0.155 | -0.236 |
| CC(C)(C)OC(=O)CC[C@]1(C(=O)NCCN2CCOCC2)COC(c2ccc(OCCCO)cc2)=N1 | -0.254 | 0.883 | 0.0569 | 0.691 | 0.361 | 1.33 | 1.41 | -0.783 (inactive) | 0.519 | 0.0623 |
| CCOC(=O)C[C@H]1[C@H](OC(=O)c2ccc(C(=O)c3ccccc3)cc2)[C@@H](NC(=O)Cc2ccc(OC)cc2)c2cc(OCCCO)ccc2N1C(=O)c1ccc2ccccc2n1 | -0.537 | 0.0267 | -0.0887 | 0.371 | 0.298 | 0.843 | 0.325 | -2.62 (inactive) | 0.612 | -0.0994 |
| CC(C)NC(=O)[C@@]1(Cc2ccccc2I)c2ccccc2C(=O)N(Cc2ccccc2Cl)[C@H]1c1ccc(CO)cc1 | 0.232 | 0.152 | 0.028 | 0.504 | 0.917 | 1.19 | 1.22 | -2.18 (inactive) | 0.237 | -0.0994 |
| COCCOC(=O)N1C(=O)[C@@]2(c3cc(C#CCCO)ccc31)[C@H](c1ccc(OCCO)cc1)N1[C@H](c3ccccc3)[C@H](c3ccccc3)OC(=O)[C@H]1[C@@H]2C(N)=O | -0.139 | 0.947 | -0.0182 | 0.916 | 1.16 | 0.741 | 1.23 | -0.485 (inactive) | 0.177 | -0.239 |
| C=C[C@H](C)[C@@H](OC(=O)Nc1ccc(SC)cc1)c1ccc(O)c2ccccc12 | -0.151 | 0.152 | 0.0111 | 0.358 | 0.68 | 0.423 | 1.43 | 5.42 (inactive) | 0.455 | -0.0994 |
| O[C@@H](Cc1ccccc1)[C@@H](/C=C/C1CC1)NCc1cccc(Cl)c1 | 1.53 | 0.0563 | -0.224 | -0.813 | -1.43 | -0.146 | -0.344 | -0.715 (inactive) | -0.699 | -0.0994 |
| C[C@H]1C2[C@H](Cc3ccccc3)NC(=O)[C@]23C(=O)NCC(=O)N2CCC[C@H]2C(=O)NC/C=C/CCC/C=C/C3[C@@H]2O[C@]12C (stereo not given in full) | -0.106 | -0.511 | -0.191 | -0.261 | -0.754 | -0.0754 | -0.125 | -0.111 (inactive) | -0.653 | -0.249 |
| CCCCN1CC=CC23O[C@@H]4/C=C\CCCOC(=O)C4[C@H]2C(=O)N(CCCO)[C@@H]3C1=O (stereo not given in full) | 0.228 | -0.7 | -0.036 | -0.0326 | -0.913 | 0.817 | 1.46 | 0.829 (inactive) | -0.629 | -0.318 |
